Data: PubChem BioAssay (EPA / NIEHS)
Where “and” joins values, the source holds several entries; their conditions need not be identical. Identical values can stand only once. Inconclusive results are not listed. Where a structure was tested more than once in an assay, its records may differ in their call. Calls of active or inactive are those of the source. The calls were made as follows, unless noted: active = hit-call score of the fitted dose curve at least 0.9, where 1 is the maximum; inactive = score below 0.9.

Experiments:
[1] = BSK_BT_PBMCCytotoxicity: PBMC Cytotoxicity Assessment in the BioMAP Diversity Plus: BT Assay (AID 2284225); conditions: primary human B cells with PBMC;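 also: PBMC viability measured by Alamar Blue dye reduction fluorescence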
Method in brief: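 Viability by Alamar Blue reduction (6 h, ex/em 546/580 nm) after 90 h culture of SEB/TSST-1-activated PBMC (20 ng/mL each) given compound 1 h before activation. DMSO served as baseline for curve fitting.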

[2] = read-out: Secreted IgG (sIgG), gene 3500; test: BSK_BT_sIgG: BioMAP Diversity Plus: BT Assay for Secreted IgG (sIgG) Biomarker Activity (AID 2284226); conditions: primary human B cells with PBMC
Method in brief: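 Cells (B cells with peripheral blood mononuclear cells) are dosed, cultured 24 h, then supernatant IgG is measured by ELISA. DMSO serves as negative control; curves are fitted for signal increase.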

[3] = read-out: Interleukin 6 (IL6), IL6 (gene 3569); test: BSK_BT_xIL6: BioMAP Diversity Plus: BT Assay for Interleukin 6 (IL6) Biomarker Activity (AID 2284228); conditions: primary human B cells with PBMC
Method in brief: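 IL-6 secretion measured (Luminex xMAP) in human primary B cell + PBMC co-culture at 24 h of chemical exposure; DMSO served as negative control and activity baseline, with curves fitted for increase.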

[4] = IUF_NPC1b_proliferation_BrdU_72hr: Leibniz Research Institute for Environmental Medicine (IUF) 72-hour Neural Progenitor Cell Bromodeoxyuridine (BrdU) Proliferation Assay (NPC1b) (AID 2284207)
Method in brief: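 Human fetal cortex-derived (GW 16-19) neural progenitor spheres, 0.25-0.35 mm, one per well in EGF/FGF proliferation medium, exposed to compound for 72 h at 37C, pH 7.2-7.6. BrdU incorporation over the final 16 h read by luminescence ELISA, relative to DMSO.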

[5] = IUF_NPC1a_proliferation_area_72hr: Leibniz Research Institute for Environmental Medicine (IUF) 72-hour Neural Progenitor Cell Proliferation Area Assay (NPC1a) (AID 2284208)
Method in brief: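 Measured in 3D suspension: each well held one primary hNPC sphere grown with EGF and FGF at pH 7.2-7.6. Compound stayed on for 72 h, then area was imaged; spheres lacking growth factors defined reduced proliferation.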

[6] = IUF_NPC1_viability_72hr: Viability Assessment at 72 hours in the Leibniz Research Institute for Environmental Medicine (IUF) Neural Progenitor Cell Proliferation Assay (NPC1) (AID 2284209)
Method in brief: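 Spheres of primary human neural progenitors were plated singly in proliferation medium and treated for 72 h. Mitochondrial reduction of resazurin was then measured by fluorescence and analysed against DMSO controls.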

[7] = CCTE_Mundy_HCI_Cortical_Synap_Neur_Matur_NeuriteSpotCountPerNeuriteLength: CCTE's Synaptogenesis and Neurite Maturation Assay in rat cortical cells for Neurite Spot Count per Neurite Length, Mundy Lab (AID 2284210)
Method in brief: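 Synaptophysin spots per unit neurite length, measured by automated imaging of MAP2/synaptophysin/Hoechst-stained neurons. Cultures from rat cortex received chemical at DIV 7 with media change through DIV 12; glial growth arrested by AraC at DIV 5; DMSO baseline.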

[8] = CCTE_Mundy_HCI_Cortical_Synap_Neur_Matur_BPCount: CCTE's Synaptogenesis and Neurite Maturation Assay in rat cortical cells for Branch Point Count, Mundy Lab (AID 2284211)
Method in brief: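 HCI read-out of branch points from MAP2/synaptophysin/Hoechst immunofluorescence; rat cortical cultures, AraC DIV 5, dosing DIV 7, fixed DIV 12; fit in positive direction vs DMSO baseline.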

[9] = CCTE_Mundy_HCI_Cortical_NOG_NeuriteCount: CCTE's Neurite Outgrowth Assay in rat cortical cells for Neurite Count, Mundy Lab (AID 2284212);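 also: cells fixed about two days after chemical exposure began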
Method in brief: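 Rat cortical primary cells; compound added 2 h post-plating, 1/10 dilution of working solution. Anti-betaIII-tubulin/AF488 ICC; ArrayScan neurite count vs DMSO.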

[10] = CCTE_Mundy_HCI_Cortical_NOG_NeuriteLength: CCTE's Neurite Outgrowth Assay in rat cortical cells for Neurite Length, Mundy Lab (AID 2284213);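 as to AC50: neurites imaged about 48 to 50 h after chemical exposure began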
Method in brief: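 First, rat primary cortical cells were plated and, 2 h later, given test chemical as a 1/10 dilution. Finally, βIII-tubulin immunostaining enabled automated imaging of neurite length.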

[11] = CCTE_Mundy_HCI_Cortical_Synap_Neur_Matur_NeuriteLength: CCTE's Synaptogenesis and Neurite Maturation Assay in rat cortical cells for Neurite Length, Mundy Lab (AID 2284214)
Method in brief: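 Cultures of rat primary cortical cells received chemical at DIV 7 and were fixed at DIV 12, after glial arrest with AraC at DIV 5. Neurite length was measured by automated imaging of MAP2 immunofluorescence.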

[12] = CCTE_Mundy_HCI_Cortical_Synap_Neur_Matur_NeuriteSpotCountPerNeuron: CCTE's Synaptogenesis and Neurite Maturation Assay in rat cortical cells for Neurite Spot Count per Neuron Count, Mundy Lab (AID 2284215)
Method in brief: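 Developing rat cortical neurons, with glia suppressed by AraC, are exposed to chemicals from DIV 7 to DIV 12. Automated fluorescence imaging of MAP2-labelled neurites and synaptophysin puncta yields a count per neuron, normalised against DMSO wells.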

[13] = CCTE_Mundy_HCI_Cortical_Synap_Neur_Matur_SynapseCount: CCTE's Synaptogenesis and Neurite Maturation Assay in rat cortical cells for Synapse Count, Mundy Lab (AID 2284218)
Method in brief: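 Cells were plated, allowed 2 hr to attach, treated with AraC at DIV 5, then exposed to chemicals from DIV 7 until DIV 12. After fixation and MAP2/synaptophysin immunolabelling, synapses per neuron were quantified by automated imaging against DMSO.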

[14] = CCTE_Mundy_HCI_Cortical_Synap_Neur_Matur_NeuriteCount: CCTE's Synaptogenesis and Neurite Maturation Assay in rat cortical cells for Neurite Count, Mundy Lab (AID 2284222)
Method in brief: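 Rat cortical neurons, 96-well; AraC DIV 5; chemical + media change DIV 7; end DIV 12. Fix PFA/Hoechst, anti-MAP2 + anti-synaptophysin IF. HCI neurite count vs DMSO baseline.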

[15] = CCTE_Mundy_HCI_Cortical_Synap_Neur_Matur_CellBodySpotCount: CCTE's Synaptogenesis and Neurite Maturation Assay in rat cortical cells for Cell Body Spot Count, Mundy Lab (AID 2284223)
Method in brief: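 Chemicals were applied to AraC-treated rat primary cortical cells at DIV 7 and measured at DIV 12. Fixed cells were labelled for MAP2, synaptophysin and nuclei, and high-content imaging gave cell body synaptophysin spot counts per neuron relative to DMSO.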

[16] = CCTE_Mundy_HCI_hNP1_Pro_ResponderAvgInten: CCTE's Proliferation Assay in human neuroprogenitor cells, Mundy Lab (AID 2284224; active = hit-call score of the fitted dose curve at least 0.9, where 1 is the maximum;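 also: human neural progenitor cells hNP1 derived from WA09 embryonic stem cells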)
Method in brief: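 Proliferation was scored as BrdU labelling intensity in human neural progenitors derived from WA09 embryonic cells, measured 26.25 hours after chemical dosing. Activity was fitted relative to DMSO.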

[17] = CCTE_Mundy_HCI_hN2_NOG_NeuriteCount: CCTE's Neurite Outgrowth Assay in human hN2 cells for Neurite Count, Mundy Lab (AID 2284219; active = hit-call score of the fitted dose curve at least 0.9, where 1 is the maximum)
Method in brief: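 In this morphology assay, hNP1-derived neurons received test chemical 2 h post-plating and were fixed two days later in warm paraformaldehyde/sucrose containing Hoechst 33342. Neurites, labelled by rabbit anti-βIII-tubulin (1:800) and Alexa Fluor-488 (1:500), were counted automatically.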

[18] = CCTE_Mundy_HCI_hN2_NOG_NeuriteLength: CCTE's Neurite Outgrowth Assay in human hN2 cells for Neurite Length, Mundy Lab (AID 2284220; active = hit-call score of the fitted dose curve at least 0.9, where 1 is the maximum)
Method in brief: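 Plate hNP1-derived neurons, then add chemical 2 h later as a 1/10 dilution. Stain with anti-βIII-tubulin then Alexa Fluor-488 secondary, and image automatically to measure neurite length.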

[19] = CCTE_Mundy_HCI_hN2_NOG_NeuronCount: CCTE's Neurite Outgrowth Assay in human hN2 cells for Neuron Count, Mundy Lab (AID 2284221; active = hit-call score of the fitted dose curve at least 0.9, where 1 is the maximum)
Method in brief: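 Read-out is the number of betaIII-tubulin-positive neurons imaged by automated high-content analysis, with DMSO as negative control.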

[20] = TAMU_PeakParms_SingleDonor1434_Chronotropy: Texas A&M University (TAMU) 1.5-hr Human Induced Pluripotent Stem Cell (iPSC)-derived Cardiomyocytes Calcium (Ca+2) Flux Assay for Cardiotoxicity: Chronotropy (changes in peak frequency) (AID 2284217); conditions: actives raise or lower the signal
Method in brief: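 Beat rate, as mean Ca2+-flux peak frequency, was read from donor 1434 iPSC cardiomyocytes 90 min after exposure to 0.2–100 uM test chemical (0.5% DMSO). Wells that stopped beating were excluded; EC05 from bidirectional DMSO-referenced fitting.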

Measured: AC50

Sc1ccccc1
inactive: [1] | [2] | [3]

CO/C=C(/C(=O)OC)c1ccccc1COc1cccc(C(F)(F)F)n1
inactive: [4]
active: [5] 12.6 µM | [6] 25.3 µM | [7] 1.09 µM | [8] 1.16 µM | [9] 1.55 µM | [10] 1.43 µM | [11] 0.731 µM | [12] 0.688 µM | [13] 0.871 µM | [14] 1.46 µM | [15] 1.16 µM | [16] 86.9 µM

Oc1c(Cl)c(Cl)c(Cl)c(Cl)c1Cl
inactive: [1] | [3]
active: [2] 27 µM

O=S(=O)(O)C(F)(F)C(F)(F)C(F)(F)C(F)(F)C(F)(F)C(F)(F)F
not listed: [17] | [18] | [19] | [20]
inactive: all other assays above

O=C(O)C(F)(F)C(F)(F)C(F)(F)C(F)(F)C(F)(F)C(F)(F)C(F)(F)C(F)(F)C(F)(F)F
inactive: [1] | [2] | [3]
active: [1] 5.95 µM

O=S(=O)(O)C(F)(F)C(F)(F)C(F)(F)C(F)(F)F
not listed: [16] | [17] | [18] | [19] | [20]
inactive: all other assays above

ClC1=C(Cl)[C@]2(Cl)[C@@H]3[C@@H](Cl)[C@H]4O[C@H]4[C@@H]3C1(Cl)C2(Cl)Cl
inactive: [7] | [14]
active: [8] 3.36 µM | [9] 16.6 µM | [10] 16 µM | [11] 4.05 µM | [12] 8.58 µM | [13] 9.03 µM | [17] 13.2 µM | [18] 13.1 µM | [19] 5.59 µM | [15] 9.92 µM | [16] 15.8 µM

COc1ccc(O)c(C(C)(C)C)c1
inactive: [7] | [8] | [9] | [10] | [11] | [12] | [13] | [14] | [15] | [16]

c1cc2ccc3cccc4ccc(c1)c2c34
active: [20] 50 µM

CCOP(=S)(OCC)SCSC(C)(C)C
active: [7] 23 µM | [8] 80.7 µM and 23.2 µM | [10] 91 µM and 79.2 µM | [11] 81.5 µM and 17.5 µM | [12] 81 µM and 22.9 µM | [13] 79.7 µM and 22.9 µM | [14] 22.5 µM | [15] 22.9 µM
inactive: [4] | [5] | [6] | [7] | [17] | [18] | [19] | [14] | [15] | [16]

ClC1=C(Cl)[C@]2(Cl)[C@@H]3[C@@H]4C[C@@H]([C@H]5O[C@@H]45)[C@@H]3[C@@]1(Cl)C2(Cl)Cl
active: [7] 25.5 µM | [10] 8.83 µM | [11] 12.8 µM | [12] 13 µM | [20] 4.73 µM | [13] 13.2 µM | [19] 50 µM | [15] 24 µM | [16] 25.2 µM
inactive: [18]

NS(=O)(=O)C(F)(F)C(F)(F)C(F)(F)C(F)(F)C(F)(F)C(F)(F)C(F)(F)C(F)(F)F
active: [2] 23.8 µM and 45.3 µM | [3] 44.5 µM and 43.1 µM
inactive: [1]

C=CC(N)=O
not listed: [1] | [2] | [3] | [16]
inactive: all other assays above

O=C(O)C(F)(F)C(F)(F)C(F)(F)C(F)(F)C(F)(F)C(F)(F)C(F)(F)C(F)(F)F
inactive: [1] | [2] | [3]

O=C(O)C(F)(F)C(F)(F)C(F)(F)C(F)(F)C(F)(F)F
inactive: [1] | [2] | [3]
